According to PubChem BioAssay AID588855 (National Center for Advancing Translational Sciences (NCATS), 2011):
Hit rate of the full screen: of about 410,000 compounds, about 5,000 (1.2%) were called active. Another 13% or so got no clear call; they are omitted. The sample holds actives, similar compounds and a random draw of the others, so the mix is not that of the screen. Values without a mark were called inactive. The call rests on the fitted dose curve; in most records, active means well fitted inhibition curve with a large enough effect; inconclusive means small, poorly fitted or top-dose-only effect; inactive means no such curve, though single readings can be large or run the other way.

Test: qHTS for Inhibitors of TGF-b; further: nearly all actives have a fitted effect of over 65% in size
Conditions: HepG2 CAGA-GFP TGF-b/SMAD3 reporter, GFP fluorescence, 18 h, TGF-beta stimulated, 500 pg/mL final; series mostly up to 46.1 µM; activity, negative = inhibition: at the top concentration
Procedure, shortened: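 Inhibition of TGF-beta-driven CAGA-GFP reporter expression in HEPG2 cells is measured by cellular GFP fluorescence after 18 h stimulation with 500 pg/mL recombinant TGF-beta in 1% FBS medium at 37 degrees C.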
On the % scale 0 is the no-effect control and ±100 the full control effect; potency means the concentration at half of the fitted maximal effect.

SMILES	activity, negative = inhibition	Potency
CCOc1cc(/C=C(\C#N)C(=O)Nc2ccccc2C)ccc1OCc1cc(=O)n2nc(CC)sc2n1	-28.7%	–
COc1ccc(OC)c(-c2csc(-c3c(N)c(C(=O)c4ccccc4)n4ccccc34)n2)c1	9.43%	–
Cc1cc([N+](=O)[O-])ccc1NCc1cccc([N+](=O)[O-])c1	–	10 µM (active)
CC1(C)CC(N2CCN(C(c3ccccc3)c3ccccc3)CC2)=CC(=[N+]2CCCCC2)C1	–	6.31 µM (active)
CCOc1ccc(OCCSc2nc3ccccc3n2CC(=O)O)cc1	6.92%	–
CCOc1ccccc1NC(=O)CCn1cnnn1	7.48%	–
O=C(O)c1ccc2c(c1)N(Cc1ccc(F)cc1)C(=O)c1ccccc1S2=O (stereo unspecified)	-28.9%	–
COc1ccc(C(C(=O)NC2CCCCC2)N(C(=O)CCl)c2ccccc2Cl)cc1 (stereo unspecified)	5.59%	–
O=C(Nc1nc2ccc(F)cc2s1)c1nc(SCc2ccccc2F)ncc1Cl	-1.74%	–
CCCN(CCC)CCCNC(=O)Cn1cc2c(n1)-c1c(oc(C(=O)N3CCCC3)c1C)CC2	-28.1%	–
CCN(C(=O)Cn1cnc2sc(C)c(S(=O)(=O)N3CCN(c4ncccn4)CC3)c2c1=O)c1ccccc1F	-10.9%	–
CCCCNS(=O)(=O)CCNCc1ccccc1OC	6.03%	–
COc1cccc(NC(=O)C(Sc2nnnn2C)c2ccccc2)c1 (stereo unspecified)	-1.18%	–
CCOC(=O)C1=C(N)N(c2ccc(C)cc2)C2=C(C(=O)CCC2)C1c1cccs1 (stereo unspecified)	–	11.2 µM (active)
CCC(=O)N1CCc2cc(S(=O)(=O)NCCC(=O)Nc3cccc(C)c3C)ccc21	3.97%	–
CCOC(=O)c1ccc(NC(=O)c2nc(SCc3ccc(F)cc3)ncc2Cl)cc1	-12.1%	–
O=C(Nc1cccc(F)c1)NC1CCCCCCC1	0%	–
Cc1oc(C)c2c(=O)cc(-c3ccc4c(c3)OCO4)cc(OC(=O)c3ccc(Cl)cc3)c12	59.8%	–
Cc1ccc(-n2c(SCC(=O)N3c4ccccc4Sc4ccccc43)nnc2-c2ccncc2)cc1	7.18%	–
O=C1NC[C@H](Cc2ccc(O)cc2)N(C[C@H]2CCCN2C[C@H](Cc2ccccc2)N2C[C@H](Cc3ccccc3)N(CCc3ccccc3)C(=O)C2=O)C1=O	-8.11%	–
COc1ccc(-c2cn3c(C)c(C(=O)Nc4cc(C)cc(C)c4)sc3n2)cc1	0.33%	–
Cc1cc(=O)n(CC(=O)Nc2cccc([N+](=O)[O-])c2)c(-n2nc(C)cc2C)n1	0%	–
Cc1nnc(SC(C(=O)Nc2cc(Cl)cc(Cl)c2)c2ccccc2)[nH]c1=O (stereo unspecified)	–	17.8 µM (active)
O=C(CC1Oc2ccc(Cl)cc2NC1=O)NCc1ccccc1 (stereo unspecified)	-15.2%	–

SMILES	activity, negative = inhibition	Potency
CC1CC(C)CN(CCOc2cccc3ccccc23)C1 (stereo unspecified)	-4.16%	–
Cc1[nH]c2ccccc2c1C(=O)C(=O)N(C)c1ccccc1	-12%	–
O=S(=O)(Nc1ccccc1Cl)c1cccc2nsnc12	-3.12%	–
O=C(c1ccccc1)N1CCN(c2cc(-c3ccccc3)nc3cc(-c4cccc(Cl)c4)nn23)CC1	8.56%	–
O=C(Nc1ccc2nc(SCCOc3ccccc3Cl)sc2c1)c1ccco1	-17.7%	–
Brc1cccc(-c2nnn3c2nc(NC2CCCCC2)c2ccccc23)c1	-8.48%	–
O=C(Nc1cc(C(F)(F)F)ccc1Cl)c1nc2ccccc2nc1N1CCCCC1	12.6%	–
CCc1ccc(NC(=O)CSc2nc3c([nH]c4ccccc43)c(=O)n2-c2cccc(OC)c2)cc1	-9.35%	–
Cc1nc2cc(C(F)(F)F)ccc2n1CCNc1nc(-c2cc(Cl)c(N)c(Cl)c2)cs1	–	11.2 µM (active)
O=C(NC1CCN(Cc2ccccc2)CC1)c1ccc(Cn2c(=O)c3ccccc3n(Cc3cccc(F)c3)c2=O)cc1	-6.31%	–
Fc1ccccc1Cc1ccc(Cl)nn1	-7.59%	–
COC(=O)c1ccc(-c2nc3cc(NC(C)=O)ccc3o2)cc1	1.43%	–
CNC(=O)c1csc(-c2ccccc2)n1	7.68%	–
COCCNC(=O)CSc1c(C)cnc2c1c(=O)n(C)c(=O)n2C	17.4%	–
Cc1ccc(C)c(Cn2c(CCCNC(=O)C3CCCCC3)nc3ccccc32)c1	-5.37%	–
Cc1ccn2c(Nc3ccc4c(c3)OCCO4)c(-c3ccc(C)s3)nc2c1	23.7%	–
COc1ccc(OC)c(C2C3=C(N=c4s/c(=C\c5cccc(O)c5)c(=O)n42)c2ccccc2CC3)c1 (stereo unspecified)	–	15.8 µM (active)
O=S(=O)(NCCOc1cccc2cccnc12)c1ccc(F)cc1	-15.5%	–
CCC1(C)CC(=O)c2c(ccc3oc(C(=O)Nc4ccc(C(C)=O)cc4)c(C)c23)O1 (stereo unspecified)	3.5%	–
CCOc1ccc(NC(=O)c2cc(S(=O)(=O)N3CCCC3)c[nH]2)cc1	-24.4%	–
COc1ccc(NC(=O)C(=O)NCc2ccco2)cc1	4.07%	–
CCOC(=O)C[C@H]1c2ccc(C(F)(F)F)cc2S(=O)(=O)N1c1ccccc1	–	14.1 µM (active)
COc1cc(NC(=O)c2cc(C3CC3)nc3c2c(C)nn3-c2ccccc2)cc(OC)c1	6.51%	–
COc1cccc(CN2CCC(C(=O)NC(c3ccc4c(c3)OCO4)c3ccccn3)CC2)c1 (stereo unspecified)	-6.59%	–

SMILES	activity, negative = inhibition	Potency
CN(C)Cc1cn(-c2ccccc2)nc1-c1ccccc1	-2.77%	–
COc1ccc2c(c1)c(=Cc1ccc(N(C)C)cc1)c1cc(-c3ccccc3)[n+](C)n12	–	5.01 µM (active)
O=C1NC[C@@H](Cc2ccc(O)cc2)N(CCc2cccc(F)c2)C1=O	19%	–
CCN(CC)c1nc(C#N)nc(OC)n1	-4.06%	–
CCOC(=O)c1c(C)[nH]c(CCC(=O)NCCCN2CCN(c3cc(C)ccc3C)CC2)c1C	-20.3%	–
CCOC(=O)c1ccccc1NC(=O)c1sc2nc(-c3ccc(F)cc3)cn2c1C	-6.41%	–
CCc1ccc(-n2nnc(-c3nc(-c4ccccc4)no3)c2C)cc1	-34.3%	–
CC(=O)Nc1ccc(C=CC(=O)c2ccc([N+](=O)[O-])cc2)cc1	-0.532%	–
COc1cccc(-c2cc3nc4c(c(N5CCC6(CC5)OCCO6)n3n2)CCCC4)c1	–	12.6 µM (active)
Cc1ccc(NC(=O)CSc2nc3ccccc3c3nc(CCn4cncc4C)nn23)cc1F	50.7%	–
O=C(NCCCN1CCCCC1)c1ccc2c(c1)NC(=O)C(N1CCOCC1)S2 (stereo unspecified)	-0.157%	–
COc1ccc(/C=C/C(=O)c2ccc(NS(=O)(=O)c3ccc(C)cc3)cc2)cc1O	–	12.6 µM (active)
CC(C)[C@@H](NC(=O)OC(C)(C)C)C(=O)NCC1CCC(C(=O)N[C@@H](Cc2ccccc2)C(=O)O)CC1 (stereo partly specified)	8.54%	–
COc1ccc(-c2onc(C)c2C)cc1S(=O)(=O)NCC1CCN(Cc2cccc(F)c2)CC1	–	8.91 µM (active)
CNC(=O)COc1ccc(S(=O)(=O)Nc2ccccc2)cc1	3.64%	–
O=C1COc2ccc(-c3csc(-c4ccc(Cl)cc4)n3)cc2N1	4.59%	–
CN1CCN(c2ccc([N+](=O)[O-])c(Sc3nc4ccccc4[nH]3)c2)CC1	4.28%	–
Cc1ccc(-c2noc(CSc3nnc(-c4ccncc4)n3-c3ccc(F)cc3)n2)cc1	5.83%	–
Cc1cccc(Cn2c(CN3CCC(C(=O)NCc4ccccc4Cl)CC3)cc3ccccc32)c1	-8.43%	–
CN(CC(=O)Nc1ccccc1C(F)(F)F)C(=O)Cc1ccccc1F	-1.45%	–
CCOCCn1ccc2c(OCC(=O)NCc3ccc(C)cc3)cccc2c1=O	-0.375%	–
CSc1ccc(NC(=O)Cn2nnnc2-c2ccccc2F)cc1	-20.5%	–
COC(=O)c1c(NC(=O)CCCOc2ccccc2)sc2c1CCC(C)C2 (stereo unspecified)	14.7%	–
CN(Cc1ccccc1)C(=O)CCS(=O)(=O)c1cc(Br)cc2c1N(C(=O)C1CC1)CC2	0%	–

SMILES	activity, negative = inhibition	Potency
CCCN(CCC)CCCNC(=O)Cn1ncc2c3ccccc3n(Cc3ccccc3)c2c1=O	1.04%	–
CC1=C(c2ccc(Cl)cc2)S(=O)(=O)N=C1N1CCN(c2cc(C)ccc2C)CC1	26.8%	–
O=C(CSc1nc(=O)[nH]c2c1CCCC2)Nc1cc(C(F)(F)F)ccc1Cl	-0.244%	–
CCC1=Nc2cc(C(=O)NCC(C)c3ccccc3)ccc2Sc2ccc(C)cc21 (stereo unspecified)	4.45%	–
O=C(NC(c1ccc(Cl)cc1)c1cnccn1)C1CCN(Cc2ccc(Cl)cc2)CC1 (stereo unspecified)	2.45%	–
CCc1ccc(C(CNc2nc(C(F)(F)F)nc3ccccc23)N(C)C)cc1 (stereo unspecified)	–	11.2 µM (active)
COC(=O)COc1cccc2c(=O)n(CC(=O)NCc3ccccc3)ccc12	–	8.91 µM (active)
Cc1cc(C)cc(NS(=O)(=O)c2ccc(Oc3ncc(C(F)(F)F)cc3Cl)cc2)c1	–	12.6 µM (active)
O=C1[C@H]2[C@@H](c3ccc(Cl)cc3)N3C(=O)N(c4cccc(F)c4)C(=O)[C@@]3(Cc3ccccc3)[C@H]2C(=O)N1C1CCCCC1	-18.1%	–
CCS(=O)(=O)N1CCc2cc(C(=O)NCc3ccc(C)cc3)ccc21	1.67%	–
CCOC(=O)Nc1ccc2c(c1)N(C(=O)CN1CCN3CCCC3C1)c1ccccc1CC2 (stereo unspecified)	-0.581%	–
Cc1ccc(NC(=O)c2ccc3[nH]c(C)cc(=O)c3c2)c(C)c1	-2.49%	–
CCOC(=O)N1CCC(NC(=O)c2cnn(-c3cccc(C)c3)c2C2CCN(C(=O)OC(C)(C)C)CC2)CC1	-6.58%	–
CCOC(=O)N1CCN(c2cc(C)c([N+](=O)[O-])cc2F)CC1	7.48%	–
c1ccc(C2CNCc3c2ccc2ccccc32)cc1 (stereo unspecified)	–	12.6 µM (active)
Cc1ccc(NC(=O)NNC(=O)c2sccc2-n2cccc2)cc1	19.4%	–
CCOC(=O)c1c(S(=O)(=O)N2CCC(C(=O)NCc3ccccc3OC)CC2)c(C)n(C)c1C	-11.1%	–
O=C(NCCCO)C(=O)Nc1c2c(nn1-c1ccc(F)cc1)CSC2	4.69%	–
CC(C)(CCl)C(=O)Nc1ccc(Sc2ccc(F)cc2)cc1	0%	–
CCOc1ccc(CCN2C(=S)N([C@@H](CC(C)C)CN3CCC[C@@H]3CN3C(=S)NC[C@@H]3Cc3ccc(O)cc3)C[C@@H]2CC(C)C)cc1	–	10 µM (active)
CCCOc1ccc(F)cc1-c1cc(C(=O)Nc2ccc(F)c(Cl)c2)[nH]n1	–	11.2 µM (active)
CCN(CC)C(=O)C1=C(C)N(Cc2ccc(F)cc2)C(=O)C(CC(=O)NCc2cccc3ccccc23)C1 (stereo unspecified)	-3.47%	–
CCOC(=O)c1c(NC(=O)c2ccc(S(=O)(=O)N3CCCC(C)C3)cc2)sc2c1CCN(C(C)C)C2 (stereo unspecified)	-0.37%	–
Cc1ccccc1CNC(=O)CSc1nnc(C)c2c(C)n(-c3ccccc3)nc12	1.99%	–
